Measured values: PubChem BioAssay (NCATS)
Records with an inconclusive call do not appear. Calls of active or inactive are those of the source. Calls follow the shape of the dose curve; as a rule, active = well fitted inhibition curve with a large enough effect; inconclusive = small, poorly fitted or top-dose-only effect; inactive = flat fitted curve, though single readings scatter.

Key:
Experiment in all cases: qHTS profiling for inhibitors of Plasmodium falciparum proliferation (AID 504749); also: nearly all actives have a fitted effect of over 60% in size
Details in all cases: P. falciparum in erythrocytes, SYBR Green DNA, 72 h; series mostly up to 28.7 µM
CP201 = test system: CP201
Summary of the method: (§1)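 In a 72 h erythrocytic culture (37 C, humidified, 5% CO2) at 2.5% hematocrit and 0.3% starting parasitemia, compounds were tested; SYBR Green I in detergent lysis buffer stained parasite DNA overnight.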

CP203 = test system: CP203
Summary of the method: as §1

CP211 = test system: CP211
Summary of the method: as §1

CP217 = test system: CP217
Summary of the method: as §1

CP237 = test system: CP237
Summary of the method: as §1

CP238 = test system: CP238
Summary of the method: as §1

CP247 = test system: CP247
Summary of the method: as §1

CP250 = test system: CP250
Summary of the method: as §1

CP252 = test system: CP252
Summary of the method: as §1

CP256 = test system: CP256
Summary of the method: as §1

CP260 = test system: CP260
Summary of the method: as §1

CP262 = test system: CP262
Summary of the method: as §1

CP265 = test system: CP265
Summary of the method: as §1

CP266 = test system: CP266
Summary of the method: as §1

CP268 = test system: CP268
Summary of the method: as §1

CP269 = test system: CP269
Summary of the method: as §1

CP286 = test system: CP286
Summary of the method: as §1

CP291 = test system: CP291
Summary of the method: as §1

CP297 = test system: CP297
Summary of the method: as §1

CP305 = test system: CP305
Summary of the method: as §1

Measured: Potency

C[N+]1(C)C2CC[C@H]1CC(OC(=O)[C@@H](CO)c1ccccc1)C2 (stereo not given in full)
inactive: all assays above
